Compound activity as filed in PubChem.
sPLA2-III inh: Blocks human group III sPLA2 activity; Q9NZ20; QFRET BODIPY PC-A2 liposome hydrolysis, fluorescence; inhibition, % at 12.2 µM; hit rate 0.56% among 370,000; AID 743126;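 active means inhibition above mean plus 3 SD of compounds lying within the high and low control bounds, cut at about 19% in these data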;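 further: 0% = median of test compound wells and 100% = no enzyme DMSO wells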
Target sequence (Q9NZ20 whole entry, looked up): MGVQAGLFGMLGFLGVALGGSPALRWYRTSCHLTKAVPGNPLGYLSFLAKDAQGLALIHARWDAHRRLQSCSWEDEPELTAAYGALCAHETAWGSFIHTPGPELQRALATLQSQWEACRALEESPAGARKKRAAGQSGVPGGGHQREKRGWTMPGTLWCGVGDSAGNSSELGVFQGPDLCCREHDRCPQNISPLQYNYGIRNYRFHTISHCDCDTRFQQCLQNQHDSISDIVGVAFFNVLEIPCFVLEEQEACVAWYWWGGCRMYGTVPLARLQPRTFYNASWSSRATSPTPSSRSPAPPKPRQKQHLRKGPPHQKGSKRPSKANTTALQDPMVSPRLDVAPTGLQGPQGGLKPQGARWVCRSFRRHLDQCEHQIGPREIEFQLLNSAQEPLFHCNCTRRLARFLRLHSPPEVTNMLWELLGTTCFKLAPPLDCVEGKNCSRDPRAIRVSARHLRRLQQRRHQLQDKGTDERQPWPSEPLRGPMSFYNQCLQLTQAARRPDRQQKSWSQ
SUMO HTRF inh: inhibitors of human SUMOylation (UBC9). P63279. HTRF SUMOylation assay, SAE1/SAE2 + UBC9, in vitro. inhibition, % at 35 µM. hit rate 0.36% among 290,000. AID 2006; in the data active means inhibition above about 50%, passing the limit was not always enough
NR3A LBD binder: modulates the human NR3A ligand-binding domain; NR3A LBD differential scanning fluorimetry, Tm shift; 0% = protein alone, 100% = glycine-bound protein; Tm shift relative to glycine control, % at 25 µM; hit rate 2.5% among 340,000; AID 1259313;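 active means melting temperature shift of at least 10% of the positive control shift, at one fixed dose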
UBC13 inh: blocks human UBC13 polyubiquitin chain formation. AID 485273. P61088. inhibition, % at 20 µM. hit rate 0.47% among 330,000. TR-FRET; in the data active means inhibition above about 45%, passing the limit was not always enough
* hit, by the source's call; u = inconclusive; x = no result given. Sampled rows, rich in hits. Any-hit rate of the full collection: about 3.3%.

SMILES	sPLA2-III inh	SUMO HTRF inh	NR3A LBD binder	UBC13 inh
CC(=O)Nc1ccc(-c2cn3cc(C)ccc3n2)cc1	-2	10	20*	9
O=S(=O)(c1ccc2nc(Nc3ccccc3)ccc2c1)N1CCCCC1	-17	28	30*	-6
Cc1cc(NC(=O)c2ccc(NC(=O)C3CCCO3)cc2)ccc1Br (configuration not stated)	-1	-4	11*	-5
CC(CNC(=S)Nc1cc(F)cc(F)c1)CSc1ccc(Cl)cc1 (configuration not stated)	-2	0	10*	6
O=C(O)CC1(O)C(=O)N(Cc2ccccc2)c2ccccc21 (configuration not stated)	0	12	-2	1
COCc1c(C(=O)N/N=C/c2cccc3ccccc23)nnn1-c1nonc1N	-8	18	31*	-1
CC(C)(C)OC(=O)NCc1ccccc1/C=C/S(=O)(=O)NCc1ccc(F)cc1	-12	x	x	x
O=C(NC1CC1)c1ccc(NS(=O)(=O)c2ccc(F)cc2)cc1	2	x	27*	3
Cc1cccc(CN2CCN(C3CN(Cc4cn(Cc5ccc(C(F)(F)F)cc5)nn4)S(=O)(=O)C3)CC2)c1 (configuration not stated)	-10	x	x	x
COC(=O)c1cc(NC(=O)/C=C/c2ccc3c(c2)OCO3)cc(C(=O)OC)c1	3	25	-6	7
COc1ccc(C(=O)Nc2ccc(N3CCCCC3)cc2)cc1Br	8	-2	10*	10
Cc1ccc(S(=O)(=O)N2CCC(C(=O)NCCc3ccc(S(N)(=O)=O)cc3)CC2)cc1	-5	-7	4	14
Cn1c(=O)c2c(ncn2CC(COCc2ccc(Cl)cc2)OCc2ccc(Cl)cc2)n(C)c1=O (configuration not stated)	-21	8	0	3
O=C(CCc1ccccc1)N[C@H]1[C@@H](OC(=O)c2ccco2)CCC[C@@]12C(=O)N(Cc1ccccc1)c1ccccc12	9	x	x	x
Cc1cccc(C)c1NC(=O)COC(=O)c1cc(S(=O)(=O)Nc2ccc(Cl)cc2)ccc1O	-1	x	8	3
CN(c1ccccc1)S(=O)(=O)c1cccc(C(=O)OCC(=O)NCc2ccc3c(c2)OCO3)c1	-19	-12	13*	8
CC(C)[C@@H]1C(=O)N[C@H](Cc2cn(S(=O)(=O)c3ccccc3)c3ccccc23)C(=O)N1C	-5	x	x	x
Nc1nc(Nc2ccccc2F)nc(N2CCOCC2)c1[N+](=O)[O-]	15	-14	15*	2
O=C(CSc1nc2ccccc2nc1N1CCCC1)N1CCN(c2cccc(C(F)(F)F)c2)CC1	6	x	x	x
COc1ccc(OC)c(NC(=O)COC(=O)Cc2ccc(-c3ccccc3)cc2)c1	-47	-31	-11	-8
Cc1c(C(=O)N/N=C/c2cccnc2)sc(=S)n1C	17	8	-8	-11
CCCCNc1c2c3c(cccc3n(C)c1=O)C(=O)c1ccccc1-2	x	25	-34	-92
COc1ccc(Cn2cc(C(=O)c3ccccc3)c(=O)c3cc(OC)ccc32)cc1	0	0	-3	13
Oc1ccc(C=NNC(=S)Nc2ccc(F)cc2)c(O)c1	-8	x	27*	x
COc1ccc(-c2c(C#Cc3ccsc3)c3cc(-c4ccc5cc[nH]c5c4)ccc3n2C)cc1	-1	x	12*	-22
SMILES	sPLA2-III inh	SUMO HTRF inh	NR3A LBD binder	UBC13 inh
CCN1/C(=C/C=C/c2oc3ccc4ccccc4c3[n+]2CC)Oc2ccc3ccccc3c21	x	90*	1	u
Cc1ccc(Nc2nc(Cl)nc(NC3CCCCC3)n2)cc1	4	11	0	-8
O=C(Nc1cccnc1)Nc1cccc(F)c1	-2	15	0	4
COC(=O)[C@]12C[C@H](CC(=O)NCc3ccccc3)C(=O)N(Cc3ccco3)C1=C[C@H](C(C)C)O[C@@H]2C1CC1	-9	x	x	x
O=C(Nc1ccc(-c2nc3cc(Cl)ccc3c(=O)o2)cc1)c1ccco1	-6	24	11*	12
COc1ccc(NC2=CC(=O)CC(C)(C)C2)cc1	8	29	15*	3
O=S1(=O)CCOC[C@H](Cc2ccccc2)N1Cc1cccc(C(F)(F)F)c1	7	x	-8	4
CN1C(=O)[C@@]2(C3=C(CCCC3=O)OC3=C2C(=O)OC2(CCCCC2)C3)c2ccccc21	0	x	x	x
C=CCN(C(=O)[C@@H](CCCC)[C@@H](O)c1ccc2ccccc2c1)c1ccccc1	-1	x	x	x
CCOc1ccccc1N1CCN(C(=O)c2ccc3c(c2)OCO3)CC1	1	2	10*	0
CCOC(=O)c1ccccc1NC(=O)Nc1ccc(OC)c(OC)c1	5	-2	0	0
COc1ccc(-c2noc(C3CCCN(C(=O)Nc4cccc(C)c4)C3)n2)cc1 (configuration not stated)	2	x	x	x
Cc1ccc2c(Cl)c(C(=O)N/N=C/c3cccn3C)sc2c1	2	11	-5	-18
COc1ccc(CN(CCN2CCOCC2)C(=O)c2cccc(F)c2)cc1OC	5	x	x	x
Cc1ccc(N(CC(=O)Nc2ccccc2C(=O)N2CCOCC2)S(C)(=O)=O)cc1	7	-21	13*	-7
O=C(CCSc1ccc(Br)cc1)c1ccc(O)cc1	-14	-22	12*	11
CNC(=O)c1ccc(NC(=O)C2CCN(c3ncnc4sc(C)c(C)c34)CC2)cc1	-11	-5	-3	5
CCCCC1C(=O)NN(c2ccccc2)C1=O (configuration not stated)	16	x	0	x
Cc1ccc(S(=O)(=O)NCC(c2ccco2)N2CCc3ccccc32)cc1 (configuration not stated)	-13	x	15*	-2
COc1ccc(S(=O)(=O)Nc2cccc3c2O[C@H](CN(C)C(=O)NC(C)C)[C@@H](C)CN([C@H](C)CO)C3=O)cc1	1	x	16*	-9
C/C(=N\NC(=O)c1ccc(C)cc1C)c1ccc2c(c1)Nc1ccccc1S2	15	-14	12*	-7
Cc1cc(OC[C@@H](O)CN2CCC(C(O)(c3ccccc3)c3ccccc3)CC2)ccc1Br	-14	x	x	x
S=C(NCCCc1ccccc1)Nc1ccccc1Cl	-14	-11	18*	4
O=C(CSc1nc2ccccc2s1)Nn1cnnc1	1	4	-2	1
O=C(C1=C[C@@H]2[C@H]3C(=O)N(c4cccc(Cl)c4)C(=O)[C@H]3[C@@H](C(=O)c3ccc(Cl)cc3)N2C=C1)c1ccccc1	x	4	14*	-12
SMILES	sPLA2-III inh	SUMO HTRF inh	NR3A LBD binder	UBC13 inh
Clc1ccc2nc(-c3ccncc3)cc(-c3ccccc3)c2c1	7	-12	24*	-12
CC(C)=CCc1c(O)ccc(C2COc3c(CC=C(C)C)c(O)cc(O)c3C2=O)c1O (configuration not stated)	-9	x	11*	-41
Cc1c(C(=O)N/N=C/c2ccc(O)c(Br)c2)sc(N)c1C#N	4	11	14*	x
O=C(Nc1cc(S(=O)(=O)Nc2ccc(Cl)cc2)ccc1N1CCCCC1)c1ccc(F)cc1	-8	-4	25*	-9
Cc1ccccc1NC(=O)OCCN1CCCC12CCC(c1ccccc1)CC2 (configuration not stated)	-8	x	x	x
O=C(CCc1ccccc1)N[C@H]1[C@H](O)CCC[C@]12C(=O)N(Cc1ccccc1)c1ccccc12	4	x	x	x
NS(=O)(=O)c1ccc(Nc2nc(-c3cccc([N+](=O)[O-])c3)cs2)cc1	-33	17	17*	8
COc1ccc(CCNC(=O)C(=O)NCCC2CCCCN2S(=O)(=O)c2cccs2)cc1 (configuration not stated)	-6	x	0	1
CC1CN(S(=O)(=O)c2csc(C(=O)Nc3ccccc3)c2)CC(C)O1 (configuration not stated)	-8	1	16*	0
Cc1c(Cl)cccc1N(Cc1ccc(C(=O)O)cc1)S(=O)(=O)c1ccccc1	-15	3	13*	0
N#Cc1c(N)n(CCCN2CCOCC2)c2nc3ccccc3nc12	-4	31	-7	10
COc1ccc(/C=N/NC(=O)c2cc(Br)ccc2O)cc1Cn1cc(Cl)cn1	-19	12	21*	4
